Assay outcomes deposited in PubChem BioAssay by National Center for Advancing Translational Sciences (NCATS).
An excerpt weighted towards active compounds, which were near 7.3% of everything screened.
NPC1 promoter act = activators of NPC1 promoter. Huh7 NPC1 promoter luciferase reporter, 24 h. Potency, µM (titrated, usually from 9.22 µM), for inactives: at the highest dose activation, most hits filed as activators. 320,000 compounds, 2.4% hits; further: % of control where 0% means no effect; nearly all actives have a fitted effect of over 60% in size
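Quantitative HTS used a cell-based reporter: Huh7 cells stably bearing the NPC1 promoter upstream of luciferase were treated with compounds for 24 h, and promoter activation was read as luminescence.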
KinaseGlo FLuc = blocks Kinase-Glo luciferase, a counter-screen artifact. Q27757. Kinase-Glo luciferase, ATP luminescence, 8 min. Potency, µM (doses to about 38.3 µM), for the others: top-dose activity change, negative = inhibition, hits mostly inhibitors. 200,000 compounds, 0.28% hits. AID 1379; further: on the % scale 0 is the no-effect control and ±100 the full control effect; nearly all actives have a fitted effect of over 60% in size
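Light output from Kinase-Glo luciferase with luciferin and 10 uM ATP in 50 mM imidazole pH 7.2, KCl, MgCl2, Tween 20, BSA; compound pin-delivered, 8-min ambient incubation, then luminescence read.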
SMN2 splice up = increases expression of the SMN2 splice variant; HEK293 SMN2-luciferase splicing reporter, luminescence, 30-36 h; Potency, µM (titrated, usually from 46.1 µM), for inactives: at the highest dose activity change, positive = activation, usual class: activators; 210,000 compounds, 2.8% hits; AID 1458; further: % of control where 0% means no effect; nearly all actives have a fitted effect of over 55% in size
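HEK293 cells carry an SMN2 […]–luciferase reporter in which exon 7 inclusion puts luciferase in frame. Cells were plated 10-12 h before compound addition, then incubated 30-36 h at 37C. ONE-Glo luminescence was read; sodium butyrate at 4.5 mM final served as control.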
Rab9 promoter act = activators of Rab9 promoter; Huh7 Rab9 promoter-luciferase reporter, luminescence, 24 h; Potency, µM (top dose mostly 9.22 µM), without a hit: at the top dose activation, negative = inhibition, usual class: activators; AID 485297; 320,000 compounds, 2.8% hits; further: % of control where 0% means no effect; nearly all actives have a fitted effect of over 60% in size
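Steps: seed 1500 Huh7 Rab9-luc cells per well, rest 2 h at 37 °C; add compound in DMSO; incubate 24 h; add luciferase reagent, 10 min ambient; read luminescence.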
FLuc counter = counter-screen for miR-21 project: firefly luciferase inhibitors or activators; purified FLuc, Km substrates, luminescence inhibition; AID 588342; 360,000 compounds, 6.9% hits; Potency, µM (top dose mostly 57.5 µM), for the others: top-dose activity change, negative = inhibition, most hits filed as inhibitors;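 further: plate controls were vehicle for no effect and reference inhibitor for full effect; nearly all actives have a fitted effect of over 55% in size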
Target sequence (P08659 whole entry, looked up): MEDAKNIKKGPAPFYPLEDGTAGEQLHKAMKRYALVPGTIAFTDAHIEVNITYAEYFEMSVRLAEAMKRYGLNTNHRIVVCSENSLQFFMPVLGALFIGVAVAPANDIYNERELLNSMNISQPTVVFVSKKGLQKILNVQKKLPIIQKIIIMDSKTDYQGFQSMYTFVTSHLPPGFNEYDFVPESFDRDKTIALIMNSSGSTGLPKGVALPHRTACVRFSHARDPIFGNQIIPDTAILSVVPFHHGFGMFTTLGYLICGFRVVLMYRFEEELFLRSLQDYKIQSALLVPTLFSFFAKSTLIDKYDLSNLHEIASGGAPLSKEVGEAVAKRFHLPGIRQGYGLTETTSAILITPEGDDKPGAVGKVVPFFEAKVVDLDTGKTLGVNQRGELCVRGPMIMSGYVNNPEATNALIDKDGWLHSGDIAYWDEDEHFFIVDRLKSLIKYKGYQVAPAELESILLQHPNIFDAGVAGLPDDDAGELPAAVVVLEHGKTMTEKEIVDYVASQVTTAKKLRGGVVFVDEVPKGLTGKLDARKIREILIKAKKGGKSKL
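Purified P. pyralis luciferase, 10 nM final, with Km-level 10 uM D-luciferin and 10 uM ATP in 50 mM Tris acetate pH 7.5, 10 mM Mg acetate, 0.01% Tween-20, 0.05% BSA; 6-point qHTS titration about 60 µM downward; luminescence read.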
ELG1 genotox = genotoxicity induction in ELG1-luciferase HEK293T cells. HEK293T ELG1-luciferase reporter, luminescence, 16 h. Potency, µM (doses to about 46 µM), inactives show at the top dose activity change, positive = activation, usual class: activators. 330,000 compounds, 1.3% hits; further: % of control where 0% means no effect; nearly all actives have a fitted effect of over 60% in size
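After overnight (16 hr) compound treatment at 37 °C, ELG1-luciferase HEK293T cells were lysed with ONE-Glo; luminescence quantified 30 min later at room temperature.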
* = called active by the depositor; u = inconclusive; x = no result shown; [ ] = another dose, or the depositor's remark. The call rests on the fitted dose curve; in most records, active means well fitted curve in the direction sought with a large enough effect; inconclusive means small, poorly fitted or top-dose-only effect, or another doubt; inactive means no such curve, though single readings can be large; an effect the other way counts as inactive or inconclusive. Potency means the concentration at half of the fitted maximal effect.

SMILES	NPC1 promoter act	KinaseGlo FLuc	SMN2 splice up	Rab9 promoter act	FLuc counter	ELG1 genotox
C=C(C(C)=O)C(O)c1ccc2ccccc2c1 (stereo not drawn)	x	-6%	1%	x	x	x
Cc1c(/C(O)=C2\C(=O)C(=O)N(CCN(C)C)C2c2ccccc2)cnn1-c1ccccc1 (stereo not drawn)	19%	x	x	21%	17µM*	u
Cc1[nH]n(C(N)=S)c(=O)c1N=Nc1cccc(Cl)c1	u	x	x	u	5.4µM*	u
CCN(C(=O)COC(=O)c1cc(-c2ccc(C)o2)nc2ccccc12)C1CCS(=O)(=O)C1 (stereo not drawn)	2%	-9%	0%	13%	19µM*	-2%
CCOC(=O)c1c(NC(=O)/C=C/c2ccc(C)o2)sc(C)c1C	25%	x	x	23%	-14%	-1%
COc1ccc2nc(N3CCCC3)c(C#N)cc2c1	21%	-1%	-22%	26%	11µM*	u
CN(CCNS(=O)(=O)c1ccc2c(c1)oc(=O)n2C)Cc1ccccc1	-3%	3%	6%	-1%	6%	3%
Cc1c(CNC2CCC(C)CC2)c(C(=O)O)c(C)n1Cc1ccccc1F (stereo not drawn)	x	x	-3%	x	0%	x
O=C(NCCc1c[nH]c2ccccc12)c1cnc2sccn2c1=O	3.5µM*	-3%	14µM*	4.5µM*	15µM*	8.2µM*
FC(F)(F)c1cnc(-c2cnc(-c3cccnc3)nc2)c(Cl)c1	2.5µM*	-3%	13µM*	4µM*	u	u
CCOC(=O)c1cccc(NC(=O)c2cccnc2)c1	10%	-4%	-8%	0%	-5%	-4%
COc1cc(O)c2c(=O)c(O)c(-c3ccc(O)c(O)c3)oc2c1	x	-3%	-3%	x	x	x
COc1ccc(NC(=O)COC(=O)C2CC3C=CC2C3)cc1 (stereo not drawn)	4%	3%	-1%	3%	17µM*	5%
CC(C)c1cc(-c2nc(-c3ccc(Cl)cc3)no2)n[nH]1	x	x	x	x	9.5µM*	x
COc1ccc(N2CCN(C(=O)c3ccc4c(c3)NC(=O)C(CSCc3c(F)cccc3Cl)N4)CC2)cc1 (stereo not drawn)	-8%	x	x	-1%	4%	-1%
CC(C)(C)N1C(=O)c2ccc(C(=O)O)cc2C1=O	0%	-1%	-6%	0%	4%	0%
CC(=O)c1cccc(NC(=S)NC(=O)Cc2ccc(Cl)cc2)c1	-6%	x	x	7%	1%	-1%
CCC(C)NC(=O)CNC(=O)c1nn(-c2ccc(OC)cc2)c(=O)c2ccccc12 (stereo not drawn)	-3%	x	x	-1%	-11%	-3%
COc1ccccc1Oc1ccc2c(c1)C(=O)N(CC1CCCO1)C2=O (stereo not drawn)	8%	x	x	28%	19µM*	-2%
Cc1ccc(-c2nnc(-c3ccc(Br)cc3)o2)o1	u	-1%	13µM*	3.2µM*	3µM*	u
CC(=O)Nc1ccc(/C=C/C(=O)c2ccc3c(c2)OCCO3)cc1	-1%	x	x	8%	6.7µM*	17%
COC(=O)c1sccc1NC(=O)/C=C/c1c(Cl)cccc1Cl	21%	-8%	14µM*	u	12µM*	u
COc1ccc(OCc2n(CC(=O)OC3CC(C)CCC3C(C)C)c3ccccc3[n+]2C)cc1 (stereo not drawn)	-4%	x	x	-9%	-1%	-6%
COc1ccc(/C=N/Nc2nc(-c3cccc(S(=O)(=O)N4CCCC4)c3)cs2)cc1OC	-1%	-1%	-66%	-13%	u	-7%
O=C(N/N=C/c1ccc2c(c1)OCO2)c1ccc2c(c1)OCO2	2.2µM*	x	x	2.5µM*	u	-4%
SMILES	NPC1 promoter act	KinaseGlo FLuc	SMN2 splice up	Rab9 promoter act	FLuc counter	ELG1 genotox
CN1CCN(C(=S)Nc2ccc(Cl)cc2)CC1	-7%	2%	9%	0%	u	0%
O=C(Nc1ccc2c(c1)nc1n2CCOC1)c1ccccc1	2.2µM*	0%	23%	3.2µM*	15µM*	u
CCN(C(=O)CSc1nnc(Nc2ccc(OC)cc2)s1)C1CCS(=O)(=O)C1 (stereo not drawn)	x	x	x	x	x	15%
CCC1=NN2C(=N)/C(=C\c3cccn3-c3ccc(OC)cc3)C(=O)N=C2S1	-1%	-1%	4%	4%	u	-8%
COc1ccc(-c2cc(=NC(CC(C)C)C(=O)O)c3cc(C)ccc3o2)cc1 (stereo not drawn)	u	2%	11µM*	3%	0.85µM*	u
CC1CCCN(C(=O)c2ccc3nc[nH]c3c2)C1 (stereo not drawn)	2%	2%	-4%	-1%	1%	1%
Cc1ccc(NC(=S)N/C(=N/S(=O)(=O)c2ccccc2)c2ccccc2)cc1	9%	-3%	-1%	2%	11µM*	23µM*
Cc1c(OCc2nn[nH]n2)ccc2c3c(c(=O)oc12)CCCC3	-4%	-1%	6%	-10%	21µM*	-3%
CCOc1ccc(NC(=O)c2ccccc2O)cc1	1.4µM*	-15%	3.2µM*	1.6µM*	0.54µM*	u
Cc1ccc(C=Nc2cc([N+](=O)[O-])ccc2C)s1	5%	1%	13%	0%	0%	1%
Cc1ccc(N=Cc2ccc(N(C)C)cc2)cc1C	-3%	0%	-6%	-2%	0.95µM*	-1%
CC1CCN(CC(O)Cn2c3ccccc3c3ccccc32)CC1 (stereo not drawn)	0%	x	x	-4%	0%	1%
CCOC(=O)c1ccc(NC(=O)c2ccccc2[N+](=O)[O-])cc1	17%	1%	18µM*	27%	u	12%
CCOC(=O)c1c(NC(=O)COc2ncnc3ccccc23)sc(C)c1CC	-2%	1%	x	0%	6%	0%
Cc1ccc(OCC(=O)Nc2ccc(F)cc2)cc1C	-2%	-1%	6%	-2%	19µM*	u
Cc1c(C)c2c(c(C)c1O)CC[C@@](C)(C(=O)O)O2	x	-2%[17.1 µM]	-7%[20.6 µM]	x	x	x
O=C(c1csnn1)N1CCC2(CCCN(c3ccc(-c4ccccc4)cc3)C2)CC1	x	-3%	18µM*	x	x	x
Brc1ccc(-c2nnc(-c3ccccc3Br)o2)cc1	1.1µM*	-18%	14µM*	0.71µM*	1.3µM*	2.9µM*
C/C(=N\NC(=O)c1ccc(O)cc1)c1ccc(N2CCOCC2)cc1	9%	x	x	4%	u	4%
CCNc1ccc(C(=O)OCC(=O)NCCN2C(=O)CSC2=O)cc1[N+](=O)[O-]	-4%	-1%	-28%	-1%	-2%	2%
O=C(c1ccco1)N1CCN(c2ncnc3c(-c4ccccc4)nsc23)CC1	3.2µM*	-1%	11%	2.8µM*	11µM*	-2%
S=c1[nH]ncn1/N=C/c1ccc(N2CCOCC2)cc1	4µM*	-8%	13µM*	4.5µM*	7.6µM*	16µM*
Cc1ccc(N/C=C(\C#N)c2ccc(OCCCF)cc2)cc1	22%	-2%	5%	15%	-18%	u
